# Compound activity as filed in PubChem.
# NOMO-1 viab = NOMO-1 AML cell viability reduction, primary screen, STK33 inhibitor project, CellTiter-Glo luminescence; NOMO-1 AML viability, 72 h; inhibition, % (no concentration beside the values); 7.5% of 37,000 active; AID 2330, 2010; in the data active means inhibition above about 80%
# STK33 kin inh = STK33 kinase inhibitors, primary screen, biochemical, luminescence, ADP-Glo, MBP substrate. 0.44% of 27,000 active. inhibition, % at 12.5 µM. Serine/threonine-protein kinase 33 (Homo sapiens), Q9BYT3; in the data active means inhibition above about 20%
# Target sequence (Q9BYT3 whole entry, looked up): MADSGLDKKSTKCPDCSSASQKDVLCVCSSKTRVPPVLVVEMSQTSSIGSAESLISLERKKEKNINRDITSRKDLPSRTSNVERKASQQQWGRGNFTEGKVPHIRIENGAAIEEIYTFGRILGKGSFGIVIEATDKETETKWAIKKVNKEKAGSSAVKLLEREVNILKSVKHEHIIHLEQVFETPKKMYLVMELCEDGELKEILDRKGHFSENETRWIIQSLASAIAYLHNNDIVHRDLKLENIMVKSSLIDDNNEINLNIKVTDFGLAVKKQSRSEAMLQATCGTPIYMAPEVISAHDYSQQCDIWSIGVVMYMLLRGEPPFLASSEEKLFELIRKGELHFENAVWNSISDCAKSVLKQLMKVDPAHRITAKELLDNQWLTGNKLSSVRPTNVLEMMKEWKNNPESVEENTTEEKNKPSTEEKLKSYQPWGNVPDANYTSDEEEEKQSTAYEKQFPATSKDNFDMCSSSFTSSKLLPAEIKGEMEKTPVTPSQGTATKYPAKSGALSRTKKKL
# PD-1 reversal = activators reversing PD-1 mediated T-cell inhibition, primary screen, luminescence, primary human CD4 T cells, PD-L1 beads | 29,000 tested, under 10 active | CellTiter-Glo 96 h | activation, % (concentration not given with the values) | AID 2316, 2010; call rule not given here;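 further: 0% = median vehicle wells and 100% = positive control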
# Numbers without * were called inactive; ? = inconclusive; . = no result given. The entries come from a sample that favours hits as a whole.
SMILES,NOMO-1 viab,STK33 kin inh,PD-1 reversal
C[C@@H]1CN([C@H](C)CO)C(=O)c2cccc(NC(=O)C3CC3)c2O[C@@H]1CN(C)Cc1ccc(-c2ccccc2)cc1,17,.,2
CC1CC[C@]2(C(=O)O)CC[C@]3(C(=O)O)C(=CCC4[C@@]5(C)CC[C@H](OC6OC(C)C(O)C(OC7OC(CO)C(O)C(O)C7O)C6O)C(C)(C)C5CC[C@]43C)C2C1C (stereo not given in full),2,-5,2
C[C@H](CO)N1C[C@H](C)[C@H](CN(C)Cc2ccc(Cl)c(Cl)c2)Oc2ccc(NC(=O)C3CCCCC3)cc2CC1=O,37,-1,1
CNC(=O)c1cccc2c1-c1ccccc1C2=O,17,.,0
C[C@H](CO)N1C[C@H](C)[C@H](CN(C)C)Oc2ccc(NC(=O)C3CC3)cc2C1=O,-2,.,.
COc1cc2c(ccc3cc(OC)c(OC)c(O)c32)cc1O,58,30*,0
C=C1C(=O)O[C@@H]2[C@H]3O[C@]3(C)CCC=C(C)CC[C@@H]12,141*,1,-59
COc1ccc(S(=O)(=O)Nc2cccc3c2O[C@H](CN(C)Cc2ccc(C(=O)Nc4ccccc4N)cc2)[C@@H](C)CN([C@H](C)CO)C3=O)cc1,55,.,0
C[C@@H]1CCCCO[C@H](CN(C)Cc2ccc(C(F)(F)F)cc2)[C@@H](C)CN([C@H](C)CO)C(=O)c2cc(NS(C)(=O)=O)ccc2O1,15,-1,.
COc1ccc(NC(=O)CCCSc2nc(N)c3c(C)c(C)sc3n2)cc1,9,-2,.
C[C@@H]1CN([C@H](C)CO)C(=O)c2cccc(NC(=O)c3cnccn3)c2O[C@@H]1CN(C)C(=O)Nc1cccc2ccccc12,7,.,1
C[C@@H]1O[C@@H](O[C@@H]2[C@@H](O)[C@H](OC(=O)[C@]34CCC(C)(C)CC3C3=CCC5[C@@]6(C)CC[C@H](OC7OC(CO)C(OC8OCC(O)C(O)C8O)C(O)C7O)C(C)(C)C6CC[C@@]5(C)[C@]3(C)CC4O)O[C@H]2CO)[C@H](O)[C@H](O)[C@H]1O[C@H]1OC[C@](O)(CO)[C@H]1O (stereo not given in full),95*,1,-13
C[C@H]1CN([C@@H](C)CO)C(=O)c2cc(NC(=O)Nc3cccc4ccccc34)ccc2O[C@@H]1CN(C)Cc1ccccc1,23,.,-3
CC(C)NC(=O)Nc1ccc2c(c1)C(=O)N([C@H](C)CO)C[C@H](C)[C@H](CN(C)Cc1ccc(C(=O)Nc3ccccc3N)cc1)OCCCC[C@@H](C)O2,27,.,0
C[C@@H]1CN([C@@H](C)CO)C(=O)c2cccc(NC(=O)Nc3ccc(C(F)(F)F)cc3)c2O[C@@H]1CN(C)CC1CCCCC1,95*,.,-12
C[C@H](CO)N1C[C@H](C)[C@H](CN(C)S(=O)(=O)c2ccc(F)cc2)Oc2ccc(NC(=O)NC3CCCCC3)cc2C1=O,16,.,-1
C=C[C@]1(C)C[C@H](O)[C@H]2C(=C)C(=O)O[C@@H]2[C@H]1C(=C)CO,53,-1,-1
Cc1ccc(C)c(C(Nc2ccccn2)c2ccc3ccc(C)nc3c2O)c1 (stereo not given),107*,?,-13
C[C@@H]1CN([C@@H](C)CO)C(=O)c2cccc(NC(=O)CCCCCC(=O)Nc3ccccc3N)c2O[C@H]1CN(C)Cc1ccc(Oc2ccccc2)cc1,141*,.,-4
O=c1[nH]c2ccccc2c2ccccc12,0,31*,5
Cc1cccc(OCC(=O)Nc2cc(C(F)(F)F)ccc2N2CCOCC2)c1,47,3,-6
Cc1cc(C)c(C#N)c(SCC(O)CS(=O)c2ccc(C(C)(C)C)cc2)n1 (stereo not given),23,0,.
COc1ccc(CN(C)C[C@@H]2Oc3ccc(NC(=O)Nc4ccc(C(F)(F)F)cc4)cc3C(=O)N([C@@H](C)CO)C[C@H]2C)cc1,117*,.,.
C[C@@H]1CN([C@@H](C)CO)C(=O)c2cc(NS(=O)(=O)c3cn(C)cn3)ccc2O[C@@H]1CN(C)Cc1ccc(C(=O)O)cc1,-13,0,2
CCc1oc2ccccc2c1C(=O)c1ccc(OC(C)=O)cc1,136*,.,-2
SMILES,NOMO-1 viab,STK33 kin inh,PD-1 reversal
Cc1ccc(-c2nc3ncccc3o2)cc1NC(=O)C(C)Oc1ccc(Cl)cc1Cl (stereo not given),17,-1,2
C[C@@H]1CN([C@@H](C)CO)C(=O)c2cc(NC(=O)Cc3ccccc3)ccc2O[C@@H]1CN(C)C(=O)Nc1ccc(F)cc1,13,.,-1
C[C@H]1CN([C@@H](C)CO)C(=O)Cc2cc(NC(=O)C3CCCCC3)ccc2O[C@@H]1CN(C)Cc1ccc(-c2ccccc2)cc1,55,0,.
CCn1c(SCC(=O)Nc2ccc(Cl)c(Cl)c2)nnc1-c1cc2cccc(OC)c2o1,100*,3,.
CC(C)NC(=O)Nc1ccc2c(c1)C(=O)N([C@H](C)CO)C[C@@H](C)[C@H](CN(C)Cc1ccc(-c3ccccc3)cc1)O2,84*,.,-2
COc1ccc(C(=C2C(=O)Nc3ccccc32)c2ccc(OC)cc2)cc1,15,3,0
O=S(=O)(c1cccc2cnccc12)N1CCCNCC1,0,41*,2
CC(C)NC(=O)N(C)C[C@@H]1Oc2c(NC(=O)c3ccc(-c4nccs4)cc3)cccc2C(=O)N([C@@H](C)CO)C[C@H]1C,31,.,.
